Reference: PubChem BioAssay (EPA / NIEHS)
Activity calls are given as the source filed them. How the source made its calls: active means hit-call score of the fitted dose curve at least 0.9, where 1 is the maximum; inactive means score below 0.9.

Assays:
Conditions in all cases: mRNA level, 48 h; actives raise or lower the signal
[1] = read-out: Intercellular Adhesion Molecule 1 (ICAM1), ICAM1 (gene 3383); experiment: LTEA_HepaRG_ICAM1: Life Technologies and Expression Analysis (LTEA) Assay for Intercellular Adhesion Molecule 1 (ICAM1) using HepaRG (AID 2283507)
Method in brief: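 Differentiated human HepaRG cells in serum-free induction medium exposed 48 h in duplicate to 8 half-log concentrations (top 100 uM, 0.5% DMSO). ICAM1 mRNA quantified by TaqMan qRT-PCR, normalized to ACTB, GAPDH and POLR2A; bidirectional fitting versus DMSO.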

[2] = read-out: Insulin-like growth factor-binding protein 1 (IGFBP1), IGFBP1 (gene 3484); experiment: LTEA_HepaRG_IGFBP1: Life Technologies and Expression Analysis (LTEA) Assay for Insulin-like growth factor-binding protein 1 (IGFBP1) using HepaRG (AID 2283508)
Method in brief: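 HepaRG cells, plated 48 h then switched to serum-free induction medium, exposed in duplicate for 48 h to 8-point half-log series from 100 uM in 0.5% DMSO. mRNA measured by qRT-PCR, normalized to ACTB/GAPDH/POLR2A; bidirectional fit versus DMSO.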

[3] = read-out: Interleukin 6 (IL6), IL6 (gene 3569); experiment: LTEA_HepaRG_IL6: Life Technologies and Expression Analysis (LTEA) Assay for Interleukin 6 (IL6) using HepaRG (AID 2283509)
Method in brief: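 Transcript levels, normalized to three housekeeping genes, were quantified by qRT-PCR after 48 h chemical treatment of HepaRG cells. Eight-point half-log series from 100 uM in 0.5% DMSO, duplicates. Fitted both directions against DMSO baseline.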

[4] = read-out: Interleukin 6 Receptor (IL6R), IL6R (gene 3570); experiment: LTEA_HepaRG_IL6R: Life Technologies and Expression Analysis (LTEA) Assay for Interleukin 6 Receptor (IL6R) using HepaRG (AID 2283510);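 on AC50: TaqMan qRT-PCR signal normalized to ACTB GAPDH and POLR2A housekeeping genes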
Method in brief: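 HepaRG, 48 h exposure, 8-pt half-log series, top 100 uM, 0.5% DMSO vehicle, duplicates. Read-out: TaqMan qRT-PCR of IL6R transcript, housekeeping-gene normalized. Gain or loss fitted relative to DMSO baseline.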

[5] = read-out: Potassium channel subfamily K member 1 (KCNK1), KCNK1 (gene 3775); experiment: LTEA_HepaRG_KCNK1: Life Technologies and Expression Analysis (LTEA) Assay for Potassium channel subfamily K member 1 (KCNK1) using HepaRG (AID 2283511)
Method in brief: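 KCNK1 transcript measured by TaqMan qRT-PCR against three housekeeping genes, after HepaRG cells were treated 48 h with eight half-log concentrations (top 100 uM, 0.5% DMSO). Curves fitted bidirectionally relative to vehicle.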

[6] = read-out: Keratin 19 (KRT19), KRT19 (gene 3880); experiment: LTEA_HepaRG_KRT19: Life Technologies and Expression Analysis (LTEA) Assay for Keratin 19 (KRT19) using HepaRG (AID 2283512)
Method in brief: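 Differentiated HepaRG cells in serum-free induction medium, exposed 48 h in duplicate to 8 half-log concentrations up to 100 uM in 0.5% DMSO. KRT19 mRNA by qRT-PCR, normalized to ACTB, GAPDH, POLR2A; bidirectional fit vs DMSO.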

[7] = read-out: JUN Transcription Factor, JUN (gene 3725); experiment: LTEA_HepaRG_JUN: Life Technologies and Expression Analysis (LTEA) Assay for JUN Transcription Factor using HepaRG (AID 2283513)
Method in brief: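 HepaRG, 48 h exposure, 8-pt half-log series top 100 uM, 0.5% DMSO, duplicate. JUN mRNA by qRT-PCR (Fluidigm), housekeeping-normalized (ACTB/GAPDH/POLR2A); bidirectional curve fit vs DMSO baseline.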

[8] = read-out: Lipase C (LIPC), LIPC (gene 3990); experiment: LTEA_HepaRG_LIPC: Life Technologies and Expression Analysis (LTEA) Assay for Lipase C (LIPC) using HepaRG (AID 2283514)
Method in brief: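 LIPC expression was quantified by qRT-PCR against three housekeeping genes (ACTB, GAPDH, POLR2A). Differentiated human HepaRG cells received eight half-log doses (top 100 uM, 0.5% DMSO) in duplicate for 48 h; fitting bidirectional relative to DMSO.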

[9] = read-out: Lipoprotein lipase (LPL), LPL (gene 4023); experiment: LTEA_HepaRG_LPL: Life Technologies and Expression Analysis (LTEA) Assay for Lipoprotein lipase (LPL) using HepaRG (AID 2283515)
Method in brief: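 LPL transcript levels quantified by TaqMan qRT-PCR against three housekeeping genes after 48 h chemical treatment of HepaRG cells. Eight-point half-log series from 100 uM in 0.5% DMSO, tested in duplicate; bidirectional fitting versus vehicle.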

[10] = read-out: MicroRNA 122 (MIR122), gene 406906; experiment: LTEA_HepaRG_MIR122: Life Technologies and Expression Analysis (LTEA) Assay for MicroRNA 122 (MIR122) using HepaRG (AID 2283516); further: the transcript read is the microRNA miR-122
Method in brief: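 qRT-PCR read-out (TaqMan, Fluidigm array), normalized to three housekeeping genes; HepaRG cells dosed 48 h at 8 concentrations up to 100 uM in 0.5% DMSO, duplicate; gain or loss fitted against DMSO baseline.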

[11] = read-out: matrix metalloproteinase-10 (MMP10), MMP10 (gene 4319); experiment: LTEA_HepaRG_MMP10: Life Technologies and Expression Analysis (LTEA) Assay for matrix metalloproteinase-10 (MMP10) using HepaRG (AID 2283517)
Method in brief: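 Expression measured by TaqMan qRT-PCR with ACTB/GAPDH/POLR2A normalisation after 48 h chemical exposure of HepaRG cells. Eight half-log concentrations, top 100 uM, 0.5% DMSO vehicle, duplicates; gain or loss fitted against vehicle.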

[12] = read-out: matrix metalloproteinase-3 (MMP3), MMP3 (gene 4314); experiment: LTEA_HepaRG_MMP3: Life Technologies and Expression Analysis (LTEA) Assay for matrix metalloproteinase-3 (MMP3) using HepaRG (AID 2283519)
Method in brief: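 Fluidigm-based TaqMan qRT-PCR, normalized to ACTB, GAPDH and POLR2A and fitted bidirectionally versus 0.5% DMSO, measured transcript levels. Treatment: duplicate 48 h exposures of HepaRG cells, ~100,000/well, to eight half-log concentrations topping at 100 uM.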

[13] = read-out: Paternally Expressed 10 (PEG10), PEG10 (gene 23089); experiment: LTEA_HepaRG_PEG10: Life Technologies and Expression Analysis (LTEA) Assay for Paternally Expressed 10 (PEG10) using HepaRG (AID 2283520);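 on AC50: PEG10 transcript by qRT-PCR normalised to ACTB GAPDH and POLR2A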
Method in brief: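 qRT-PCR read-out: PEG10 mRNA normalised to three housekeeping genes, fitted bidirectionally against 0.5% DMSO vehicle. HepaRG cells received test chemicals for 48 h in serum-free induction medium, 8 points, top 100 uM, half-log steps.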

[14] = read-out: Protein phosphatase 2A (PPP2R4), PTPA (gene 5524); experiment: LTEA_HepaRG_PPP2R4: Life Technologies and Expression Analysis (LTEA) Assay for Protein phosphatase 2A (PPP2R4) using HepaRG (AID 2283522)
Method in brief: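 HepaRG, 48 h exposure, 8-pt half-log series from 100 uM, 0.5% DMSO vehicle, duplicates. Readout: PPP2R4 mRNA, Fluidigm qRT-PCR, housekeeping-normalized. Bidirectional curve fit vs DMSO baseline.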

[15] = read-out: Phosphatase and tensin (PTEN), PTEN (gene 5728); experiment: LTEA_HepaRG_PTEN: Life Technologies and Expression Analysis (LTEA) Assay for Phosphatase and tensin (PTEN) using HepaRG (AID 2283523)
Method in brief: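 Read-out: TaqMan qRT-PCR of PTEN transcript, normalized to three housekeeping genes, fitted in both directions against 0.5% DMSO. Differentiated human HepaRG cultures received chemicals for 48 h, eight-point half-log series topping at 100 uM.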

[16] = read-out: solute carrier (SLC22A1), SLC22A1 (gene 6580); experiment: LTEA_HepaRG_SLC22A1: Life Technologies and Expression Analysis (LTEA) Assay for solute carrier (SLC22A1) using HepaRG (AID 2283524)
Method in brief: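 Transcript level of SLC22A1 quantified by qRT-PCR (normalized to three housekeeping genes) after 48 h chemical exposure of HepaRG cells, eight concentrations up to 100 µM, half-log steps, 0.5% DMSO vehicle. Gain or loss relative to DMSO fitted bidirectionally.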

[17] = read-out: Pyruvate Dehydrogenase Kinase 4 (PDK4), PDK4 (gene 5166); experiment: LTEA_HepaRG_PDK4: Life Technologies and Expression Analysis (LTEA) Assay for Pyruvate Dehydrogenase Kinase 4 (PDK4) using HepaRG (AID 2283525)
Method in brief: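 Readout is qRT-PCR of PDK4 transcript, normalized to three housekeeping genes, with bidirectional fitting against 0.5% DMSO vehicle. Differentiated HepaRG cells were treated 48 h in serum-free induction medium, duplicate wells, eight-point half-log series topping at 100 uM.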

MYC, MYC (gene 4609) = experiment: LTEA_HepaRG_MYC: Life Technologies and Expression Analysis (LTEA) Assay for MYC using HepaRG (AID 2283518)
Method in brief: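 Differentiated HepaRG cells exposed 48 h in serum-free induction medium to 8 concentrations (top 100 uM, half-log steps; 0.5% DMSO), duplicate. MYC mRNA measured by Fluidigm qRT-PCR, normalized to ACTB, GAPDH, POLR2A; bidirectional fit versus DMSO.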

[18] = read-out: Nuclear factor NF-kappa-B p105 subunit (Homo sapiens) (UniProt P19838); experiment: LTEA_HepaRG_NFKB1: Life Technologies and Expression Analysis (LTEA) Assay for Nuclear Factor Kappa B Subunit 1 (NFKB1) using HepaRG (AID 2283521);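 further: TaqMan qRT-PCR transcript normalised to ACTB GAPDH and POLR2A housekeeping genes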
Method in brief: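 Human HepaRG cells receive eight half-log concentrations, highest 100 uM, for 48 h. NFKB1 expression is then quantified by qRT-PCR and analysed for up- or down-regulation relative to 0.5% DMSO vehicle.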

[19] = read-out: NAD(P)H dehydrogenase [quinone] 1 (NQO1), NQO1 (gene 1728); experiment: LTEA_HepaRG_NQO1: Life Technologies and Expression Analysis (LTEA) Assay for NAD(P)H dehydrogenase [quinone] 1 (NQO1) using HepaRG (AID 2283526)
Method in brief: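 qRT-PCR read-out (Fluidigm TaqMan), normalized to three housekeeping genes, after 48 h chemical exposure of HepaRG cells. Concentrations: eight points, top 100 uM, half-log steps, 0.5% DMSO vehicle. Gain or loss of signal fitted relative to DMSO.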

Measured: AC50

Nuclear factor NF-kappa-B p105 subunit (Homo sapiens), sequence (P19838 whole entry, looked up): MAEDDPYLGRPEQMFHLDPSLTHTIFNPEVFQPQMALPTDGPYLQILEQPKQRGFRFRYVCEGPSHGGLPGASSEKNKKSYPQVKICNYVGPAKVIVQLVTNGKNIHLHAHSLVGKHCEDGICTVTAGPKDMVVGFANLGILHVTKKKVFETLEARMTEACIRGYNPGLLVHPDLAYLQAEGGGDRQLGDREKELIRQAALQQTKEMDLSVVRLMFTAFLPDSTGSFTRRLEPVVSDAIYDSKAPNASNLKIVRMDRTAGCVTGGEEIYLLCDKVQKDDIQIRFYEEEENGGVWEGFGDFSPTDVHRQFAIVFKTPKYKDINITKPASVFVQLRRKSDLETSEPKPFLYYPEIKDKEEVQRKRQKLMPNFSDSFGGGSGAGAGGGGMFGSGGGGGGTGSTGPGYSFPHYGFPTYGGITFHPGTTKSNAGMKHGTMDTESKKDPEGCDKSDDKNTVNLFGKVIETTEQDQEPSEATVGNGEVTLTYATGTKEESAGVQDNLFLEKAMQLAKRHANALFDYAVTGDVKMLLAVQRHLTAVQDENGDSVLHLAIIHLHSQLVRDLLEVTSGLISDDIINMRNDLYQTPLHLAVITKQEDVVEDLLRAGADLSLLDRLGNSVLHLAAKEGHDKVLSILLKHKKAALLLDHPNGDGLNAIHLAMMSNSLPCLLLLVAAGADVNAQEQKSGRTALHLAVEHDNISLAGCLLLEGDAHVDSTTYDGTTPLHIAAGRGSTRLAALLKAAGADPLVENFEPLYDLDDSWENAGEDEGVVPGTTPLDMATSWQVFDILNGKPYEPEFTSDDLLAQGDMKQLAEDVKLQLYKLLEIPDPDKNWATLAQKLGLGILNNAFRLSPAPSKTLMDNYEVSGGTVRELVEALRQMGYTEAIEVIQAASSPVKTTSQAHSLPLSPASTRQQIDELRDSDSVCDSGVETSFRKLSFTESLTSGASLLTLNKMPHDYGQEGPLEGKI

CC(C)=CC1C(C(=O)OCN2C(=O)C3=C(CCCC3)C2=O)C1(C)C (stereo unspecified)
inactive: [1] | [2] | [3] | [4] | [5] | [6] | [7] | [8] | [9] | [10] | [11] | [12] | [13] | [14] | [15] | [16] | [17]

CC(Oc1cccc(Cl)c1)C(=O)O (stereo unspecified)
inactive: [1] | [2] | [3] | [4] | [5] | [6] | [7] | [8] | [9] | [10] | [11] | MYC, MYC (gene 4609) | [13] | [14] | [16] | [17]

CC(C1CC1)C(O)(Cn1cncn1)c1ccc(Cl)cc1 (stereo unspecified)
inactive: [1] | [2] | [3] | [4] | [5] | [6] | [7] | [8] | [9] | [10] | [11] | MYC, MYC (gene 4609) | [13] | [18] | [14] | [15] | [17] | [19]
active: [16] 66.9 µM

CCOP(=O)(OCC)Oc1cc(C)nc(C(C)C)n1
inactive: [1] | [2] | [3] | [4] | [5] | [6] | [7] | [8] | [9] | [10] | [11] | MYC, MYC (gene 4609) | [13] | [14] | [15] | [16] | [17] | [19]

CCc1cccc(C)c1N(C(=O)CCl)C(C)COC (stereo unspecified)
inactive: [1] | [2] | [3] | [4] | [5] | [6] | [7] | [8] | [9] | [10] | [11] | [13] | [18] | [14] | [15] | [16] | [17] | [19]

CCOP(=S)(Oc1cnc(C(C)(C)C)nc1)OC(C)C (stereo unspecified)
inactive: [1] | [2] | [3] | [5] | [6] | [7] | [9] | [10] | [11] | MYC, MYC (gene 4609) | [18] | [14] | [15] | [16] | [19]
active: [4] 25.1 µM | [8] 18.8 µM | [13] 13.3 µM | [17] 1.35 µM

CSC1=N[C@@](C)(c2ccccc2)C(=O)N1Nc1ccccc1
active: [1] 34 µM | [2] 31.6 µM | [3] 33.3 µM | [4] 16.5 µM | [6] 18.7 µM | [8] 31.4 µM | [9] 26.9 µM | [10] 50 µM | MYC, MYC (gene 4609) 31.2 µM | [13] 20.1 µM | [16] 34.2 µM | [17] 12.7 µM
inactive: [5] | [7] | [11] | [14] | [15] | [19]

CSc1nc(NC(C)C)nc(NC(C)C)n1
inactive: [1] | [2] | [3] | [4] | [5] | [6] | [7] | [8] | [9] | [11] | MYC, MYC (gene 4609) | [14] | [15] | [17] | [19]
active: [10] 50 µM | [13] 22.5 µM | [16] 34.4 µM

CCOP(=S)(OCC)Oc1ccc([N+](=O)[O-])cc1
inactive: [1] | [2] | [3] | [6] | [7] | [8] | [10] | [11] | MYC, MYC (gene 4609) | [13] | [18] | [14] | [15] | [16] | [17]
active: [4] 1.48 µM

CCCCOC(=O)c1ccccc1C(=O)O
inactive: [1] | [2] | [3] | [4] | [5] | [6] | [7] | [8] | [9] | [10] | [11] | MYC, MYC (gene 4609) | [13] | [18] | [14] | [15] | [16] | [17] | [19]

CN(C)NC(=O)CCC(=O)O
inactive: [1] | [2] | [3] | [4] | [5] | [6] | [7] | [8] | [9] | [10] | [11] | MYC, MYC (gene 4609) | [13] | [18] | [14] | [15] | [16] | [17]
